PubChem BioAssay (Tox21)
Inconclusive results are not listed. Calls of active or inactive are those of the source. Unless noted, calls follow the shape of the full dose curve.

Columns and labels:
[1] = Nuclear factor erythroid 2-related factor 2/antioxidant responsive element (Nrf2/ARE) small molecule agonists: qHTS cell viability counter screen in human keratinocytes (AID 1919968; active = well fitted curve in the direction sought with a large enough effect in the repeat runs; an effect the other way counts as inactive or inconclusive; also: nearly all actives have a fitted effect of over 55% in size; also: potency is read from the fitted curve at half-maximal effect)
Procedure, shortened: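 After a 5 h attachment period, ARE-reporter keratinocytes were dosed with compounds in DMSO and then cultured 23 h at 37 C. Cell viability came from CellTiter-Fluor signal read after a further 1 h.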

[2] = Nuclear factor erythroid 2-related factor 2/antioxidant responsive element (Nrf2/ARE) small molecule agonists: luciferase reporter gene qHTS assay in human keratinocytes (AID 1919969); also: nearly all actives have a fitted effect of over 35% in size; also: potency is read from the fitted curve at half-maximal effect
[3] = molecular target: Gonadotropin-releasing hormone receptor (Homo sapiens) (UniProt P30968); test: Human gonadotropin-releasing hormone receptor (GnRHR) small molecule agonists, calcium flux assay in GnRHR-HEK293 cells (AID 1920063); also: nearly all actives have a fitted effect of over 35% in size
Procedure, shortened: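 We seeded human GnRHR-expressing HEK293 cells for 18 hours, loaded them with calcium dye for an hour at 37 C, added test compounds, and recorded fluorescence intensity kinetically for three minutes.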

[4] = molecular target: KiSS-1 receptor (Homo sapiens) (UniProt Q969F8); test: Human kisspeptin (KISS1R) small molecule agonists, calcium flux assay in KISS1R-HEK293 cells (AID 1920064; active = well fitted curve in the direction sought with a large enough effect in the repeat runs; an effect the other way counts as inactive or inconclusive)
Procedure, shortened: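 Kinetic calcium assay, 1 s sampling over 3 min at Ex/Em 480/540, in HEK293 cells engineered with human KISS1R; compounds delivered in DMSO after 1 h dye loading.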

[5] = G protein-coupled receptor (GPCR) small molecule agonists, calcium flux assay: HEK293 wild type cell line counter screen (AID 1920065)
Procedure, shortened: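 Calcium-sensitive dye, loaded 1 h at 37 C into cells cultured 18 h, reports compound-evoked calcium release as fluorescence (Ex/Em 480/540), measured over 3 min. Agonist mode; 15-point titrations, triplicate.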

[6] = p53 small molecule agonists, cell-based qHTS assay with human liver microsomes (AID 1963577);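 also: p53 response element beta-lactamase reporter cells with liver microsomes plus NADPH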
Procedure, shortened: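 HLM-supplemented p53RE-bla reporter assay: 16 h compound exposure at 37 C, microsomes and NADPH each 0.5 mg/mL final, read by fluorescence intensity.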

[7] = p53 small molecule agonists, cell-based qHTS assay with rat liver microsomes (AID 1963578)
Procedure, shortened: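 Quantitative HTS of the Tox21 10K library: p53RE-bla cells, rat liver microsomes plus NADPH at 0.5 mg/mL final each, 16 h at 37 C, beta-lactamase fluorescence detection.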

[8] = p53 small molecule agonists, cell-based qHTS assay with human liver microsomes: qHTS cell viability counter screen (AID 1963579); also: nearly all actives have a fitted effect of over 45% in size; also: potency is read from the fitted curve at half-maximal effect
Procedure, shortened: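 Viability of p53RE-bla cells is measured as CellTiter-Glo luminescence following a 16 h, 37 C incubation with compound, liver microsomes from human donors and NADPH.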

[9] = p53 small molecule agonists, cell-based qHTS assay with rat liver microsomes: qHTS cell viability counter screen (AID 1963580); also: nearly all actives have a fitted effect of over 45% in size; also: potency is read from the fitted curve at half-maximal effect
Procedure, shortened: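 p53RE-bla HCT-116 cells were exposed 16 h at 37 C to compounds with rat liver microsomes (0.5 mg/mL) and NADPH (0.5 mg/mL). Viability was measured in the same wells as ATP content by CellTiter-Glo luminescence.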

[10] = molecular target: 5-hydroxytryptamine receptor 2A (Homo sapiens) (UniProt P28223); test: 5-hydroxytryptamine receptor 2A (HTR2A) small molecule antagonists, cell-based qHTS assay (AID 1963586); also: nearly all actives have a fitted effect of over 45% in size
Procedure, shortened: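 Antagonist-mode intracellular calcium assay: DOI (4 nM) added after 5 min compound pre-incubation at room temperature to dye-loaded HTR2A-CHO cells. Fluorescence followed for 3 min, sampled every second.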

[11] = molecular target: 5-hydroxytryptamine receptor 2A (Homo sapiens) (UniProt P28223); test: 5-hydroxytryptamine receptor 2A (HTR2A) small molecule agonists, cell-based qHTS assay (AID 1963587); also: nearly all actives have a fitted effect of over 30% in size
Procedure, shortened: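 CHO cells stably expressing human HTR2A, plated 18 h, loaded with calcium dye 1 h at 37 C. Agonist mode: compounds added and intracellular calcium fluorescence recorded kinetically for 2 min at 1 sec intervals.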

[12] = molecular target: Muscarinic acetylcholine receptor M1 (Homo sapiens) (UniProt P11229); test: Cholinergic receptor muscarinic 1 (CHRM1) small molecule antagonists, cell-based qHTS assay (AID 1963588); also: nearly all actives have a fitted effect of over 40% in size; also: potency is read from the fitted curve at half-maximal effect
Procedure, shortened: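 CHRM1-CHO calcium-flux assay, antagonist mode. Cells were seeded 18 h, dye-loaded 1 h at 37 C and given compound for 5 min at RT, then acetylcholine was added at 50nM. FDSS fluorescence was read 3 min; 15 concentrations, three runs.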

[13] = molecular target: Muscarinic acetylcholine receptor M1 (Homo sapiens) (UniProt P11229); test: Cholinergic receptor muscarinic 1 (CHRM1) small molecule agonists, cell-based qHTS assay (AID 1963589); also: nearly all actives have a fitted effect of over 35% in size
Procedure, shortened: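 Measures agonist-induced intracellular calcium rise. Stable human CHRM1 CHO line, 1 h dye load at 37 C, compounds from DMSO, kinetic fluorescence read.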

[14] = cAMP Responsive Elements (CRE) small molecule agonists, cell-based qHTS assay (AID 1963590)
Procedure, shortened: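 A CRE-responsive beta-lactamase reporter in HEK 293T cells was used. Treatment ran 3 h at 37 C; detection used LiveBLAzer B/G FRET substrate for 2 h at room temperature.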

[15] = molecular target: Beta-2 adrenergic receptor (Homo sapiens) (UniProt P07550); test: Adrenergic beta2 receptor (ADRB2) small molecule antagonists, cell-based qHTS assay (AID 1963592); also: series mostly up to about 92 µM; nearly all actives have a fitted effect of over 50% in size
Procedure, shortened: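 Cells (CHO, stable ADRB2 overexpression) incubated 18-20hr at 37C; compounds added from DMSO; agonist mix (1nM isoproterenol, 100uM IBMX, 25uM Ro-20-1724) added; 0.5hr RT; d2-cAMP and anti-cAMP-cryptate added; 1hr RT; 665/615 nm read.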

[16] = molecular target: D(2) dopamine receptor (Homo sapiens) (UniProt P14416); test: Dopamine D2 receptor (DRD2) small molecule agonists, cell-based qHTS assay (AID 1963594); also: nearly all actives have a fitted effect of over 35% in size
Procedure, shortened: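 HEK293 cells stably expressing human DRD2, pre-treated with PDE inhibitor Ro20-1724 (0.1 mM final) and compound 10 min at room temperature, then stimulated with NKH477 (200nM […]) for 30 min. cAMP read by HTRF (665/620 nm).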

[17] = molecular target: D(2) dopamine receptor (Homo sapiens) (UniProt P14416); test: Dopamine D2 receptor (DRD2) small molecule antagonists, cell-based qHTS assay (AID 1963595; active = well fitted inhibition curve with a large enough effect in the signal ratio in the repeat runs, with a control signal flat; the % refers to the signal ratio; also: potency is read from the fitted curve at half-maximal effect)
Procedure, shortened: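 HTRF cAMP read-out at 665 and 620 nm emission (340 nm excitation). Antagonist mode: compounds were tested against 12 nM quinpirole in DRD2-HEK293 cells, with 200 nM NKH477 raising cAMP and 0.1 mM Ro20-1724 blocking its breakdown.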

[18] = p53 small molecule agonists, cell-based qHTS assay (AID 1963582; active = well fitted activation curve with a large enough effect in the signal ratio in the repeat runs, not every such curve was filed as active; the % refers to the signal ratio; also: potency is read from the fitted curve at half-maximal effect)
Procedure, shortened: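 In this cell-based concentration-response screen, a p53 response element drives beta-lactamase; cells received DMSO-borne compounds after 5 h culture and were incubated a further 16 h before FRET substrate development.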

[19] = cAMP Responsive Elements (CRE) small molecule antagonists, cell-based qHTS assay (AID 1963591; active = well fitted inhibition curve with a large enough effect in the signal ratio in the repeat runs, not every such curve was filed as active; the % refers to the signal ratio)
Procedure, shortened: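 HEK293T cells carrying a CRE-driven beta-lactamase reporter receive compound and NKH477 (0.25 uM final) for 3 h. Fluorescence from LiveBLAzer B/G FRET substrate is read after 2 h at room temperature.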

Measured: Potency

Sequence of D(2) dopamine receptor (Homo sapiens) (P14416 whole entry, looked up): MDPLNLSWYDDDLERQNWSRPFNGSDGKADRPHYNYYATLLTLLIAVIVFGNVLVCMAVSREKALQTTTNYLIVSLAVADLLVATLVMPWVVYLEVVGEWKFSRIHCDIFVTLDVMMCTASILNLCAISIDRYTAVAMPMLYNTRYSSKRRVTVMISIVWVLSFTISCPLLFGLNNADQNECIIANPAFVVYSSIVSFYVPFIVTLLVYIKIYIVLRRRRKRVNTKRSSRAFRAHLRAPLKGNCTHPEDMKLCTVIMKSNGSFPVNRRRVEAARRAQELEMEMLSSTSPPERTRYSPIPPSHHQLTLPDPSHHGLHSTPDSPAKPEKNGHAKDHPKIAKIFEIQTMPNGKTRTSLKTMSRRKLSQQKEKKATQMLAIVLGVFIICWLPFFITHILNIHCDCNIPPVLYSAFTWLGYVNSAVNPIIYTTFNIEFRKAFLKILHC
Sequence of Beta-2 adrenergic receptor (Homo sapiens) (P07550 whole entry, looked up): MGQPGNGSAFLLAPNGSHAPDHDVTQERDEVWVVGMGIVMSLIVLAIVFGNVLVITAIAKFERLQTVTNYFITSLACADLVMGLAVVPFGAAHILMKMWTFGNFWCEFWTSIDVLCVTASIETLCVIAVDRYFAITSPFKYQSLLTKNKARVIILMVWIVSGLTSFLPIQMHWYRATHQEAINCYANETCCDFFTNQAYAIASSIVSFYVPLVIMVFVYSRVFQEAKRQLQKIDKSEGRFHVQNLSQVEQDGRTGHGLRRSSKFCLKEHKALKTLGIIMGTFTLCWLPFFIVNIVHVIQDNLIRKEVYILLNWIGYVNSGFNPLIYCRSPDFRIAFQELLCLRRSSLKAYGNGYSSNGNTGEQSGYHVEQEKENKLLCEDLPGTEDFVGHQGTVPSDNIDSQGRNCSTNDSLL
Sequence of Gonadotropin-releasing hormone receptor (Homo sapiens) (P30968 whole entry, looked up): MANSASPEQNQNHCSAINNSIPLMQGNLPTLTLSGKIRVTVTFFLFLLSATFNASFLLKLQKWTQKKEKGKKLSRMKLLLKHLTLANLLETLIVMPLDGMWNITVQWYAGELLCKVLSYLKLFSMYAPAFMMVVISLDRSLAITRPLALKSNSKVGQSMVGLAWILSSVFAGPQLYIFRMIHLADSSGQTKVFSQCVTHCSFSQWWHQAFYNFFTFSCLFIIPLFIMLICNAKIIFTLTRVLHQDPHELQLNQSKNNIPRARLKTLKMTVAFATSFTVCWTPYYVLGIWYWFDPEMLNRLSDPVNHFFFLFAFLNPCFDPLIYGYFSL
Sequence of KiSS-1 receptor (Homo sapiens) (Q969F8 whole entry, looked up): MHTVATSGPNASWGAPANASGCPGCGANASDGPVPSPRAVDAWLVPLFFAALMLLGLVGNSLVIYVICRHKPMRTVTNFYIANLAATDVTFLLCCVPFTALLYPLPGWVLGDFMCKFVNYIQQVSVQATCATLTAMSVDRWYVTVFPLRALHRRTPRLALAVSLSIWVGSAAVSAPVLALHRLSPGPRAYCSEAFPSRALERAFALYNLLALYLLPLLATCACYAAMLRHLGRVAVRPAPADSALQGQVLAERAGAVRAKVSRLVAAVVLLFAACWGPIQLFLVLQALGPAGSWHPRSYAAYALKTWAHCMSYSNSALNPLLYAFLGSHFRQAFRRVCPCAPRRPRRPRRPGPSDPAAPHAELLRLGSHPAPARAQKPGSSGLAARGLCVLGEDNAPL
Sequence of Muscarinic acetylcholine receptor M1 (Homo sapiens) (P11229 whole entry, looked up): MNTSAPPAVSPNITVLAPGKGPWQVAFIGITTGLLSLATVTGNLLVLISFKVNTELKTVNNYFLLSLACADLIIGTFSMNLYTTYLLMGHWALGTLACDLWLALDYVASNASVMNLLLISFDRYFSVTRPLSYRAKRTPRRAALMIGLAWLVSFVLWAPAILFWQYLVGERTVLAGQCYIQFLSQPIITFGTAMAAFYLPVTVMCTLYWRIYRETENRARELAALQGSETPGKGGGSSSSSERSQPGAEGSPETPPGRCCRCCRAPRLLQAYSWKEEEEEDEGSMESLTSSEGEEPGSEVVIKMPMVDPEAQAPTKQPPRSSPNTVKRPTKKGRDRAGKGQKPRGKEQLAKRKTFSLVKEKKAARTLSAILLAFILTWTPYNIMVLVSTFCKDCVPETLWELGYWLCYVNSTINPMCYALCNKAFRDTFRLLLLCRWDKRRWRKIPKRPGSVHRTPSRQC
Sequence of 5-hydroxytryptamine receptor 2A (Homo sapiens) (P28223 whole entry, looked up): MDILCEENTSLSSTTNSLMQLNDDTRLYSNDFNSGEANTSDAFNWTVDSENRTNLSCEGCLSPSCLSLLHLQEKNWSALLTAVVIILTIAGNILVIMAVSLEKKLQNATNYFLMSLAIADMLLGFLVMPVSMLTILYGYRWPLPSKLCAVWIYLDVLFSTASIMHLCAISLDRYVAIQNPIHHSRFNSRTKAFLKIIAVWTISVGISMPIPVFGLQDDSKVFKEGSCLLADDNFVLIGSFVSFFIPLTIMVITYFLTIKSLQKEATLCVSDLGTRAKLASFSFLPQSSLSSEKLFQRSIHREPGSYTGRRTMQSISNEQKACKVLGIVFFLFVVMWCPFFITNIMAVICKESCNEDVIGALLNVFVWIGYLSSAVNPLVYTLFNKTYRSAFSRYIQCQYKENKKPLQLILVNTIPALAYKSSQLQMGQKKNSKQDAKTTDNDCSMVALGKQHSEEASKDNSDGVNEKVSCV

CN(C[C@@H](CC[N+]12CCC(C3CCCCC3)(CC1)CC2)c1ccc(Cl)c(Cl)c1)C(=O)c1cc(C(F)(F)F)cc(C(F)(F)F)c1
active: [1] 61.1 µM | [2] 24.3 µM | [8] 36.3 µM | [9] 40.8 µM | [12] 0.0942 µM
inactive: [3] | [4] | [5] | [6] | [7] | [10] | [11] | [13]

CCOC(=O)c1ccccc1O
not listed: [18] | [19]
inactive: all other assays above

CN1CCC(=C2c3ccccc3C=Cc3ccccc32)CC1
active: [17] 13.3 µM
not listed: [10] | [11] | [12] | [13] | [15]
inactive: all other assays above

CCN(CC)C(C)CN1c2ccccc2Sc2ccccc21 (centres undefined)
not listed: [10] | [12] | [13] | [17]
inactive: all other assays above

O=C(O)Cc1sc(-c2ccccc2)nc1-c1ccc(Cl)cc1
not listed: [14] | [16] | [18] | [19]
inactive: all other assays above

O=C(O)c1snc(Cl)c1Cl
active: [2] 68.6 µM
not listed: [17] | [18]
inactive: all other assays above

Cc1occc(=O)c1OC(=O)C(C)C
not listed: [18]
inactive: all other assays above

C[C@H]1O[C@@H](n2cc(F)c(=O)[nH]c2=O)[C@H](O)[C@@H]1O
active: [18] 15.8 µM
not listed: [10] | [11] | [12] | [13]
inactive: all other assays above
